Results as given in PubChem BioAssay (EPA / NIEHS).
Calls of active or inactive are those of the source. The calls were made as follows: active = hit-call score of the fitted dose curve at least 0.9, where 1 is the maximum; inactive = score below 0.9.

How the values were obtained:
[1] = read-out: Macrophage colony-stimulating factor (MCSF), CSF1 (gene 1435); experiment: BSK_hDFCGF_MCSF: BioMAP Diversity Plus: hDFCGF Assay for Macrophage colony-stimulating factor (MCSF) Biomarker Activity (AID 2283060); settings: primary human foreskin fibroblasts; actives raise or lower the signal
Summary of the method: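 M-CSF levels, determined by ELISA, are taken at 24 h after dosing human skin fibroblasts. Responses in either direction are fitted with DMSO serving as the baseline.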

[2] = read-out: Monokine induced gamma interferon (MIG), CXCL9 (gene 4283); experiment: BSK_hDFCGF_MIG: BioMAP Diversity Plus: hDFCGF Assay for Monokine induced gamma interferon (MIG) Biomarker Activity (AID 2283063); settings: primary human foreskin fibroblasts; actives raise or lower the signal
Summary of the method: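 MIG signal, determined by ELISA, reflects 24 h chemical exposure of human skin primary fibroblasts. DMSO serves as negative control and baseline.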

[3] = read-out: Matrix Metallopeptidase 1 (MMP1), MMP1 (gene 4312); experiment: BSK_hDFCGF_MMP1: BioMAP Diversity Plus: hDFCGF Assay for Matrix Metallopeptidase 1 (MMP1) Biomarker Activity (AID 2283064); settings: primary human foreskin fibroblasts; actives raise or lower the signal
Summary of the method: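 hDFCGF primary fibroblasts (human foreskin); chemical added; 24 h; MMP1 by ELISA; bidirectional fit vs DMSO.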

[4] = read-out: Vascular cell adhesion molecule 1 (VCAM1), VCAM1 (gene 7412); experiment: BSK_hDFCGF_VCAM1: BioMAP Diversity Plus: hDFCGF Assay for Vascular cell adhesion molecule 1 (VCAM1) Biomarker Activity (AID 2283065); settings: primary human foreskin fibroblasts; actives raise or lower the signal
Summary of the method: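 Cells are dosed, cultured for 24 h, then VCAM-1 is quantified by ELISA; signal increases and decreases are both fitted relative to DMSO.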

[5] = read-out: Plasminogen activator inhibitor-1 (PAI1), SERPINE1 (gene 5054); experiment: BSK_hDFCGF_PAI1: BioMAP Diversity Plus: hDFCGF Assay for Plasminogen activator inhibitor-1 (PAI1) Biomarker Activity (AID 2283066); settings: primary human foreskin fibroblasts; actives raise or lower the signal
Summary of the method: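 Human foreskin fibroblast primary cells, 24 h chemical exposure; PAI-1 measured by ELISA. Bidirectional fitting relative to DMSO; parallel cultures stained with SRB for total protein to flag overt cytotoxicity.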

[6] = read-out: Intercellular Adhesion Molecule 1 (ICAM1), ICAM1 (gene 3383); experiment: BSK_KF3CT_ICAM1: BioMAP Diversity Plus: KF3CT Assay for Intercellular Adhesion Molecule 1 (ICAM1) Biomarker Activity (AID 2283067); settings: primary human keratinocytes with fibroblasts; actives raise or lower the signal
Summary of the method: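 Dose the keratinocyte/fibroblast co-culture, wait 24 h, measure ICAM-1 by ELISA, then fit increases or decreases against DMSO. Cytotoxicity is checked in parallel cultures by SRB total-protein staining.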

[7] = read-out: Interferon-gamma inducible Protein 10 (IP10), CXCL10 (gene 3627); experiment: BSK_KF3CT_IP10: BioMAP Diversity Plus: KF3CT Assay for Interferon-gamma inducible Protein 10 (IP10) Biomarker Activity (AID 2283068); settings: primary human keratinocytes with fibroblasts; actives raise or lower the signal
Summary of the method: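 In a primary skin co-culture of keratinocytes and fibroblasts, IP-10 is quantified by ELISA at 24 h after dosing. SRB staining of parallel wells monitors overt toxicity. Curves are fitted both directions against DMSO.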

[8] = BSK_KF3CT_SRB: Viability Assessment in the BioMAP Diversity Plus: KF3CT Assay (AID 2283069); settings: primary human keratinocytes with fibroblasts;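 also: fitted for both signal gain and loss against DMSO baseline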
Summary of the method: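 Keratinocytes co-cultured with foreskin fibroblasts (human primary); chemical added, 24 h; fix 10% TCA, stain 0.1% SRB, A560. Bidirectional fit vs DMSO.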

[9] = read-out: Interleukin-1 alpha (IL1a), IL1A (gene 3552); experiment: BSK_KF3CT_IL1a: BioMAP Diversity Plus: KF3CT Assay for Interleukin-1 alpha (IL1a) Biomarker Activity (AID 2283070); settings: primary human keratinocytes with fibroblasts; actives raise or lower the signal
Summary of the method: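 Chemicals were dosed onto co-cultured human keratinocytes and foreskin fibroblasts, IL-1a was quantified by ELISA at 24 h, and activity was fitted in both directions relative to DMSO controls.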

[10] = read-out: TIMP metallopeptidase inhibitor 2 (TIMP2), TIMP2 (gene 7077); experiment: BSK_KF3CT_TIMP2: BioMAP Diversity Plus: KF3CT Assay for TIMP metallopeptidase inhibitor 2 (TIMP2) Biomarker Activity (AID 2283071); settings: primary human keratinocytes with fibroblasts; actives raise or lower the signal
Summary of the method: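 Co-culture of human primary keratinocytes and foreskin fibroblasts, measured 24 h after chemical dosing. TIMP-2 quantified by ELISA and fitted in both directions relative to DMSO. Cytotoxicity checked in parallel cultures by SRB total-protein staining.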

[11] = read-out: Transforming growth factor beta 1 (TGFb1), TGFB1 (gene 7040); experiment: BSK_KF3CT_TGFb1: BioMAP Diversity Plus: KF3CT Assay for Transforming growth factor beta 1 (TGFb1) Biomarker Activity (AID 2283072); settings: primary human keratinocytes with fibroblasts; actives raise or lower the signal
Summary of the method: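 Human keratinocyte/foreskin fibroblast co-culture; TGF-b1 measured by ELISA 24 h after dosing, fitted bidirectionally versus DMSO. Cytotoxicity checked in parallel cultures by total protein (SRB staining, 560 nm).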

[12] = read-out: C-C motif chemokine 2 (Homo sapiens) (UniProt P13500); experiment: BSK_KF3CT_MCP1: BioMAP Diversity Plus: KF3CT Assay for Monocyte Chemoattractant Protein 1 (MCP1/CCL2) Biomarker Activity (AID 2283073); settings: primary human keratinocytes with fibroblasts; actives raise or lower the signal
Summary of the method: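 Keratinocytes and foreskin fibroblasts were co-cultured, dosed with chemical, and sampled 24 h later. MCP-1 was quantified by ELISA, and the endpoint was analyzed with bidirectional fitting using DMSO as negative control.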

[13] = read-out: Matrix Metallopeptidase 9 (MMP9), MMP9 (gene 4318); experiment: BSK_KF3CT_MMP9: BioMAP Diversity Plus: KF3CT Assay for Matrix Metallopeptidase 9 (MMP9) Biomarker Activity (AID 2283074); settings: primary human keratinocytes with fibroblasts; actives raise or lower the signal;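 as to AC50: MMP9 protein level quantified by ELISA in the co-culture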
Summary of the method: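 Human keratinocyte/foreskin fibroblast co-culture; compound added; 24 h; MMP-9 by ELISA; bidirectional fit vs DMSO baseline.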

[14] = read-out: urokinase plasminogen activator (uPA), PLAU (gene 5328); experiment: BSK_KF3CT_uPA: BioMAP Diversity Plus: KF3CT Assay for urokinase plasminogen activator (uPA) Biomarker Activity (AID 2283075); settings: primary human keratinocytes with fibroblasts; actives raise or lower the signal
Summary of the method: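 ELISA readout of uPA, analyzed for signal gain or loss relative to DMSO, from a human primary keratinocyte–foreskin fibroblast co-culture measured 24 h after chemical treatment.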

CD40, CD40 (gene 958) = experiment: BSK_LPS_CD40: BioMAP Diversity Plus: LPS Assay for CD40 Biomarker Activity (AID 2283076); settings: primary human HUVEC with PBMC; actives raise or lower the signal
Summary of the method: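 CD40 signal, measured by ELISA, is fitted in both directions relative to DMSO vehicle. The system is an LPS-driven human vascular primary co-culture of endothelial cells and PBMC, sampled 24 h after compound addition.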

[15] = read-out: E-selectin (Homo sapiens) (UniProt P16581); experiment: BSK_LPS_Eselectin: BioMAP Diversity Plus: LPS Assay for Eselectin Biomarker Activity (AID 2283077); settings: primary human HUVEC with PBMC; actives raise or lower the signal
Summary of the method: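 Signal of E-selectin, detected by ELISA, served as the endpoint; cells were umbilical vein endothelium with PBMC, read 24 h after treatment. DMSO defined baseline, and both increases and decreases were fitted.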

[16] = read-out: Interleukin-8 (IL8), CXCL8 (gene 3576); experiment: BSK_LPS_IL8: BioMAP Diversity Plus: LPS Assay for Interleukin-8 (IL8) Biomarker Activity (AID 2283078); settings: primary human HUVEC with PBMC; actives raise or lower the signal
Summary of the method: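 Endothelial cells and PBMC from human donors are co-cultured, treated with chemicals and LPS, then assayed for IL-8 by ELISA after 24 h. Parallel SRB staining (0.1% SRB after 10% TCA fixation, 560 nm) flags cytotoxicity.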

[17] = BSK_LPS_SRB: Viability Assessment in the BioMAP Diversity Plus: LPS Assay (AID 2283079); settings: primary human HUVEC with PBMC;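 also: total protein by sulforhodamine B absorbance as a cytotoxicity measure; measured one day after compound addition; fitted in both directions against DMSO so loss or gain of signal counts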
Summary of the method: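 Overt cytotoxicity was gauged by sulforhodamine B total-protein staining in a primary human vascular endothelial and mononuclear cell co-culture 24 h post-dosing. Activity was fitted in both directions relative to DMSO.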

Measured: AC50

E-selectin (Homo sapiens), sequence (P16581 whole entry, looked up): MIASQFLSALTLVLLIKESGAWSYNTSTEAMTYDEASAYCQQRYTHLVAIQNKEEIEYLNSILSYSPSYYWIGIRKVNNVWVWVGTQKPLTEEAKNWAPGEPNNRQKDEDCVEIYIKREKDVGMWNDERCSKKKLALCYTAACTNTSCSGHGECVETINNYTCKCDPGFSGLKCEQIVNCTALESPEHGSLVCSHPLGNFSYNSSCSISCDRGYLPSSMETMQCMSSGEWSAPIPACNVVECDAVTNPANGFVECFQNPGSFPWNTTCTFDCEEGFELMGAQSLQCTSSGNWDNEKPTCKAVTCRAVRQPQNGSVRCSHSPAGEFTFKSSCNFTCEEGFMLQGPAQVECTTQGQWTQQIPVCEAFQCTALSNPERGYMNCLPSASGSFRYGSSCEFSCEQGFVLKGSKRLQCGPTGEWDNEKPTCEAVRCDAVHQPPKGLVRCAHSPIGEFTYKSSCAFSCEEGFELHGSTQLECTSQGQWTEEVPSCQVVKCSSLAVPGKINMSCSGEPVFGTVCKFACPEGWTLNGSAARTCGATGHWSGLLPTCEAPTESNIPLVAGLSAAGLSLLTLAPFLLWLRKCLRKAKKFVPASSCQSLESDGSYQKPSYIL

COc1ccc(C)cc1N
inactive: all assays above

COc1ccc2c(c1)c(CC(=O)O)c(C)n2C(=O)c1ccc(Cl)cc1
not listed: [4]
inactive: all other assays above

CCCCCCOCCO
not listed: [3] | [4] | [10]
inactive: all other assays above

COc1ccc(S(=O)(=O)N2C(=O)[C@@](c3ccccc3OC)(N3C[C@H](O)C[C@H]3C(=O)N(C)C)c3cc(Cl)ccc32)c(OC)c1
active: CD40, CD40 (gene 958) 20 µM | [16] 7.03 µM
not listed: [3] | [8] | [10]
inactive: all other assays above

CCOC(=O)CCC(=O)OCC
inactive: all assays above

O=c1c(O)c(-c2ccc(O)c(O)c2)oc2cc(O)cc(O)c12
inactive: [5] | [15]
active: [1] 7.26 µM | [2] 7.18 µM | [7] 17.6 µM | [8] 14.2 µM | [9] 7.22 µM | [10] 20 µM | [11] 20 µM | [12] 24.2 µM | [13] 20 µM | [14] 12.7 µM | CD40, CD40 (gene 958) 28.5 µM | [16] 20 µM | [17] 32.8 µM

COc1cc(C=O)ccc1O
not listed: [4] | [10]
inactive: all other assays above

Cc1ccc(C(C)C)c(O)c1
not listed: [3] | [4] | [8]
inactive: all other assays above
